Measurements: PubChem BioAssay (NCATS)
Values joined by “and” are separate entries in the source; they are usually repeats but may differ in a detail not shown here. Identical values can stand only once. Records with an inconclusive call do not appear. Active and inactive are the calls of the source. Unless noted, calls follow the shape of the dose curve; as a rule, active = well fitted curve in the direction sought with a large enough effect; inconclusive = small, poorly fitted or top-dose-only effect, or another doubt; inactive = no such curve, though single readings can be large; an effect the other way counts as inactive or inconclusive.

Key:
[1] = Cell Viability - BJ (AID 421; calls by dose curve;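 also: potency is read from the fitted curve at half-maximal effect; cells exposed to compound for 40 hours at 37 °C before readout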); conditions: BJ fibroblast viability, qHTS
Summary of the method: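 Cytotoxicity as drop in intracellular ATP (CellTiter-Glo, 20 min RT) after 40 hr compound exposure of BJ fibroblasts at 37 °C. Titrations scaled between DMSO and 100 uM tamoxifen, Hill-fitted for AC50.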

[2] = Cell Viability - HepG2 (AID 433; calls by dose curve;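 also: potency is read from the fitted curve at half-maximal effect; potency for ATP loss meaning cytotoxicity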); conditions: qHTS
Summary of the method: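 Read-out is luciferase-based quantitation of cellular ATP as a measure of viable HepG2 cells after 40 h treatment at 37 °C. Signal decrease is scaled between DMSO-only and 100 uM tamoxifen controls, with AC50 fitted by the Hill equation.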

[3] = Cell Viability - Mesenchymal (AID 546); conditions: mesenchymal cells viability, qHTS; activity change, negative = cytotoxicity: at 91.7 µM (top of the series);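 also: cells exposed to compound for 40 hours before reading; 0% = DMSO only and -100% = 100 µM tamoxifen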
Summary of the method: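 Human kidney mesenchymal cells from normal renal glomeruli, 1000 cells/well, rested 5 hr at 37 °C, then treated 40 hr at 37 °C in complete medium. Cellular ATP read by CellTiter-Glo luminescence; AC50 from Hill-equation fits.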

[4] = Cell Viability - LYMP1-003 - Assay at 40 hr (AID 964); conditions: LYMP1-003 lymphoblastoid viability; series mostly up to 92.2 µM; also: % is scaled to controls: 0 for no effect and ±100 for the full control effect; nearly all actives have a fitted effect of over 60% in size
Summary of the method: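 Cells were seeded at 2500 per well and incubated 5 hr at 37 C. Compounds were added across a concentration series and left 40 hr at 37 C. CellTiter-Glo was added for 30 min at room temperature before luminescence reading.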

[5] = Cell Viability - LYMP2-004 (AID 966); conditions: LYMP2-004 lymphoblastoid cell viability, qHTS; series mostly up to 92.2 µM; also: nearly all actives have a fitted effect of over 65% in size; also: potency is read from the fitted curve at half-maximal effect;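 as to activity change, negative = cytotoxicity: plate controls were DMSO only for no effect and tetraoctylammonium bromide control for full effect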
Summary of the method: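 Cells seeded 2500/well, rested 5 hr at 37 C, dosed across a concentration series, incubated 24 hr at 37 C, then CellTiter-Glo added for 30 min at room temperature and luminescence read. Hill fitting gave AC50.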

[6] = Cell Viability - LYMP2-021 (AID 974); conditions: LYMP2-021 lymphoblastoid cells viability; series mostly up to 92.2 µM;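 also: compound exposure lasts 24 hours at 37 °C; nearly all actives have a fitted effect of over 55% in size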; also: potency is read from the fitted curve at half-maximal effect; as to activity change, negative = cytotoxicity: % is scaled to controls: 0 for no effect and ±100 for the full control effect
Summary of the method: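 Plate 2500 lymphoblastoid cells per well and incubate 5 hr at 37 C. Add compounds over a concentration range and incubate 24 hr at 37 C. Add CellTiter-Glo, wait 30 min at room temperature, read luminescence.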

[7] = Cell Viability - LYMP2-025 (AID 976); conditions: LYMP2-025 lymphoblastoid cell viability; series mostly up to 92.2 µM;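 also: plate controls were DMSO only for no effect and tetraoctylammonium bromide control for full effect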
Summary of the method: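 Seed 2500 LYMP2-025 cells/well; 5 hr at 37 C; add compound; 24 hr at 37 C; add CellTiter-Glo; 30 min RT; read luminescence. AC50 from Hill-modelled concentration-response.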

[8] = Cell Viability - LYMP2-002 (AID 977); conditions: LYMP2-002 lymphoblastoid cell viability, qHTS; series mostly up to 92.2 µM;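 also: compound exposure lasted 24 h at 37 °C; plate controls were DMSO only for no effect and 92 µM tetraoctylammonium bromide for full effect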
Summary of the method: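 Human lymphoblastoid LYMP2-002 cells, 2500 per well, exposed to compounds for 24 h at 37 C in complete medium; viability read as intracellular ATP by CellTiter-Glo luminescence, AC50 from Hill fits.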

[9] = Cell Viability - LYMP2-008 (AID 980); conditions: LYMP2-008 lymphoblastoid cell viability, qHTS; series mostly up to 92.2 µM; also: % is scaled to controls: 0 for no effect and ±100 for the full control effect; nearly all actives have a fitted effect of over 60% in size
Summary of the method: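 qHTS, human lymphoblastoid line, 2500 cells/well; 5 hr preincubation, 24 hr compound, 37 C. CellTiter-Glo ATP luminescence. AC50 via Hill equation. Tetraoctylammonium bromide positive control.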

[10] = Cell Viability - LYMP2-014 (AID 983); conditions: LYMP2-014 lymphoblastoid cells, viability qHTS; series mostly up to 92.2 µM;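 also: plate controls were DMSO only for no effect and 92 µM tetraoctylammonium bromide for full effect; nearly all actives have a fitted effect of over 50% in size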
Summary of the method: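 Luminescent ATP signal (CellTiter-Glo, 30 min at room temperature) serves as the viability read-out after 24 hr compound exposure at 37 C. Cells were seeded at 2500 per well and settled 5 hr beforehand.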

[11] = Cell Viability - LYMP2-016 (AID 984); conditions: LYMP2-016 lymphoblastoid cell viability, qHTS; series mostly up to 92.2 µM; also: % is scaled to controls: 0 for no effect and ±100 for the full control effect; nearly all actives have a fitted effect of over 55% in size
Summary of the method: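 Cells were seeded at 2500 per well and rested 5 hr before a 24 hr compound exposure at 37 C. Viability was then gauged as cellular ATP by luciferase luminescence, with AC50 values fitted to the Hill equation.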

[12] = Cell Viability - LYMP2-018 (AID 985); conditions: LYMP2-018 lymphoblastoid cells, viability (qHTS); series mostly up to 92.2 µM; also: nearly all actives have a fitted effect of over 50% in size; also: potency is read from the fitted curve at half-maximal effect;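 as to activity change, negative = cytotoxicity: plate controls were DMSO only for no effect and tetraoctylammonium bromide at 92 µM for full effect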
Summary of the method: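 Luminescent ATP signal (CellTiter-Glo, read after 30 min at room temperature) reports viable cells after 24 hr compound treatment at 37 C. Concentration-response data were fitted to the standard Hill equation for AC50.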

[13] = Cell Viability - LYMP2-020 (AID 986); conditions: series mostly up to 92.2 µM;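 also: plate controls were DMSO only for no effect and tetraoctylammonium bromide at 92 µM for full effect; nearly all actives have a fitted effect of over 55% in size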
Summary of the method: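 Luminescent ATP signal (CellTiter-Glo, 30 min at room temperature) is the read-out after 24 h compound treatment of lymphoblastoid cells at 37 C. AC50 values come from Hill-equation fits across concentrations.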

[14] = Cell Viability - LYMP2-022 (AID 987); conditions: LYMP2-022 lymphoblastoid cell viability; series mostly up to 92.2 µM; also: nearly all actives have a fitted effect of over 55% in size; also: potency is read from the fitted curve at half-maximal effect
Summary of the method: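 qHTS: human lymphoblastoid cells 2500/well; 5 hr 37 C; cpd added; 24 hr 37 C; CellTiter-Glo, 30 min RT; luminescence. AC50 via Hill fit; tetraoctylammonium bromide positive ctrl.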

[15] = Cell Viability - LYMP2-026 (AID 989); conditions: LYMP2-026 lymphoblastoid cell viability, qHTS; series mostly up to 92.2 µM; also: % is scaled to controls: 0 for no effect and ±100 for the full control effect; nearly all actives have a fitted effect of over 50% in size
Summary of the method: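 Luminescent ATP signal (CellTiter-Glo, 30 min room temperature) measures viable lymphoblastoid cells after 24 hr compound treatment at 37 C. Decreased ATP reflects acute toxicity; AC50 values come from Hill-equation modeling.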

[16] = Cell Viability - LYMP1-002 - Assay at 40 hr (AID 994); conditions: LYMP1-002 lymphoblastoid cell viability; series mostly up to 92.2 µM;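 also: 0% = DMSO only and full inhibition = 92 µM tetraoctylammonium bromide; nearly all actives have a fitted effect of over 60% in size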
Summary of the method: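 Luminescent ATP signal served as the viability readout, with decreases taken as toxicity. Cells were treated with compounds across a concentration range for 40 hours at 37 C, and AC50 values came from standard Hill modeling.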

[17] = qHTS assay for small molecule antagonists of retinoid X receptor alpha signaling (AID 588546; active = well fitted inhibition curve with a large enough effect in the signal ratio, with a control signal flat, not every such curve was filed as active; the % refers to the signal ratio;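 also: cells stimulated with 9-cis-retinoic acid as agonist; % is scaled to controls: 0 for no effect and ±100 for the full control effect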); conditions: HEK293T RXRa-UAS-bla, beta-lactamase ratio, antagonist mode; measured here: W530 green channel, cytotoxicity proxy
Summary of the method: (§1)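 Beta-lactamase reporter inhibition, read as CCF4 fluorescence ratio (ex 405, em 460/530 nm) after 2 h at RT. HEK293T UAS-bla cells, 2500/well, were stimulated with 9-cis-RA at 500 or 100 nM final alongside test compound for 18 h at 37 C.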

[18] = biological target: Retinoic acid receptor RXR-alpha (Homo sapiens) (UniProt P19793); assay: as above; conditions: HEK293T RXRa-UAS-bla, beta-lactamase ratio, antagonist mode
Summary of the method: as §1

[19] = qHTS assay for cell viability of HEK293 cells (AID 743288); conditions: ATP luminescence (CellTiter-Glo), 18 h; max response: stronger effect = lower value; also: % is scaled to controls: 0 for no effect and ±100 for the full control effect; nearly all actives have a fitted effect of over 50% in size
Summary of the method: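 HEK293 parental, 2,000 cells/well; ≥5 h pre-incubation 37 C; pintool compound addition; 18 h, 37 C; CellTiter-Glo 30 min RT; luminescence read.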

[20] = qHTS assay for environmental chemicals that activate the Aryl hydrocarbon Receptor (AhR) signaling pathway (AID 651777); conditions: 1A2-DRE human hepatoma cells, luciferase, 24 h; activation: stronger effect = higher value; also: nearly all actives have a fitted effect of over 15% in size; also: potency is read from the fitted curve at half-maximal effect; as to activation: % of control where 0% means no effect
Summary of the method: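 Quantitative HTS in stably transfected human liver-derived cells whose luciferase gene sits downstream of the CYP1A2 promoter and dioxin response element. After 24 hr exposure at 37 C, One-Glo luminescence was measured.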

Retinoic acid receptor RXR-alpha (Homo sapiens), sequence (P19793 whole entry, looked up): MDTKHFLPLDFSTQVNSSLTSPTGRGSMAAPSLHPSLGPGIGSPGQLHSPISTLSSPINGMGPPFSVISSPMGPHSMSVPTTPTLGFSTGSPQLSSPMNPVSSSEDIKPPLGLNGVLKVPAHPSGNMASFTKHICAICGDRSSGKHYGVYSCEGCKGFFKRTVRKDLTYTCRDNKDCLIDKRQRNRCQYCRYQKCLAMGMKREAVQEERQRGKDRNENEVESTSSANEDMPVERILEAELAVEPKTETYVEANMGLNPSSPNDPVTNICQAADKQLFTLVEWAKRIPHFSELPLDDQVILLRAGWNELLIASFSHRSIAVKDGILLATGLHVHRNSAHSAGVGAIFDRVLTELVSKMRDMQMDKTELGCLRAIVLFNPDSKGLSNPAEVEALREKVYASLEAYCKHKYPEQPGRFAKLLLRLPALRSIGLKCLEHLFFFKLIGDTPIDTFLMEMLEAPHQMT

CCCCOC(=O)COc1ccc(Cl)cc1Cl
inactive: Potency [1] > 92 µM | Potency [2] > 92 µM | Potency [3] | Potency [4] | Potency [5] | Potency [6] | Potency [7] | Potency [8] | Potency [9] | Potency [10] | Potency [11] | Potency [12] | Potency [13] | Potency [14] | Potency [15] | Potency [16] | max response [18] 5.43% and -12.7% | max response [19] -2.46% and -7.81%
-10.2% and -6.39%: max response [17]

Brc1ccc(-c2ccccc2)cc1
inactive: Potency [1] > 92 µM | Potency [2] > 92 µM | Potency [3] | Potency [4] | Potency [5] | Potency [6] | Potency [7] | Potency [8] | Potency [9] | Potency [10] | Potency [11] | Potency [12] | Potency [13] | Potency [14] | Potency [15] | Potency [16] | activation [20] 11.7%

Oc1ccc(O)c2c(O)cccc12
-12.8%: max response [17]
active: Potency [5] 50.1 µM | Potency [6] 50.1 µM | Potency [12] 50.1 µM | Potency [14] 50.1 µM
inactive: Potency [1] > 92 µM | Potency [2] > 92 µM | Potency [3] | Potency [4] | Potency [7] | Potency [16] | max response [18] -1.49% | max response [19] -5%

CCc1ccc(C(c2ccc(CC)cc2)C(Cl)Cl)cc1
-4.78%: max response [17]
inactive: Potency [1] > 92 µM | Potency [2] > 92 µM | Potency [3] | Potency [4] | Potency [5] | Potency [6] | Potency [7] | Potency [8] | Potency [9] | Potency [10] | Potency [11] | Potency [12] | Potency [13] | Potency [14] | Potency [15] | Potency [16] | max response [18] -8.97% | activation [20] -0.69% | max response [19] -18.5%

CC(=O)OC(C(=O)c1ccccc1)c1ccccc1 (centres undefined)
-6.89%: max response [17]
inactive: Potency [1] > 92 µM | Potency [2] > 92 µM | Potency [3] | Potency [4] | Potency [5] | Potency [6] | Potency [7] | Potency [8] | Potency [9] | Potency [10] | Potency [11] | Potency [12] | Potency [13] | Potency [14] | Potency [15] | Potency [16] | max response [18] 22.3% | activation [20] -0.426% | max response [19] -11.3%

C=CC(=O)CC
inactive: Potency [1] > 92 µM | Potency [2] > 92 µM | Potency [3] | Potency [4] | Potency [5] | Potency [6] | Potency [7] | Potency [8] | Potency [9] | Potency [10] | Potency [11] | Potency [12] | Potency [13] | Potency [14] | Potency [15] | Potency [16] | max response [18] 10.2% | activation [20] 1.17% | max response [19] -3.35%
8.25%: max response [17]

Nc1ccc(N=Nc2ccccc2)c(N)c1
inactive: Potency [1] > 92 µM | Potency [2] > 92 µM | Potency [4] | Potency [5] | Potency [6] | Potency [7] | Potency [8] | Potency [9] | Potency [10] | Potency [11] | Potency [12] | Potency [13] | Potency [14] | Potency [15] | Potency [16] | max response [18] -15% | max response [19] -22.9%
-9.61%: max response [17]

Nc1ccc2c(c1)C(=O)c1ccccc1C2=O
active: Potency [20] 14.1 µM and 44.7 µM
inactive: Potency [1] > 92 µM | Potency [4] | Potency [5] | Potency [7] | Potency [9] | Potency [10] | Potency [11] | Potency [12] | Potency [13] | Potency [16] | max response [18] 7.8% and -4.23% | max response [19] -13.3% and -4.81%
-11.8% and -6.92%: max response [17]

Cc1cc(=O)oc2cc(O)cc(O)c12
inactive: Potency [1] > 92 µM | Potency [2] > 92 µM | Potency [3] | Potency [4] | Potency [5] | Potency [6] | Potency [7] | Potency [8] | Potency [9] | Potency [10] | Potency [11] | Potency [12] | Potency [13] | Potency [14] | Potency [15] | Potency [16] | activation [20] 8.78% | max response [19] -8.02%

c1c[nH]cn1
-8.47%: max response [17]
inactive: Potency [1] > 92 µM | Potency [2] > 92 µM | Potency [3] | Potency [4] | Potency [5] | Potency [6] | Potency [7] | Potency [8] | Potency [9] | Potency [10] | Potency [11] | Potency [12] | Potency [13] | Potency [14] | Potency [15] | Potency [16] | max response [18] -1.89% | activation [20] -1.48% | max response [19] -0.708%

O=c1[nH]ncc2ccccc12
inactive: Potency [1] > 92 µM | Potency [2] > 92 µM | Potency [3] | Potency [4] | Potency [5] | Potency [6] | Potency [7] | Potency [8] | Potency [9] | Potency [10] | Potency [11] | Potency [12] | Potency [13] | Potency [14] | Potency [15] | Potency [16] | max response [18] 13% | activation [20] 0.167% | max response [19] 0.756%
-5.72%: max response [17]
